Assay results published in PubChem BioAssay (NCI).
This is part of a sample that, as a whole, favours compounds with a hit. Of some 83,000 tested, about 20% had one in any assay.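 Cell lines were cultured in 96-well plates, exposed to a single compound concentration, and assessed for percent growth 48 hours later.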 The source made the active and inactive calls. The calls were made as follows: active = growth percent below 10; inactive = the rest.

Experiments:
Assay in all cases: NCI-60 one-dose screen, 48 h (100 = growth as untreated, 0 = no growth, -100 = all killed)
Details in all cases: 10 µM unless noted
SR leukemia = test system: SR leukemia
RPMI-8226 leukemia = test system: RPMI-8226 leukemia
OVCAR-8 ovarian = test system: OVCAR-8 ovarian
OVCAR-5 ovarian = test system: OVCAR-5 ovarian
OVCAR-4 ovarian = test system: OVCAR-4 ovarian
SK-OV-3 ovarian = test system: SK-OV-3 ovarian
IGROV1 ovarian = test system: IGROV1 ovarian
OVCAR-3 ovarian = test system: OVCAR-3 ovarian
HS 578T breast = test system: HS 578T breast
NCI/ADR-RES ovarian = test system: NCI/ADR-RES ovarian
T-47D breast = test system: T-47D breast
BT-549 breast = test system: BT-549 breast
MDA-MB-435 melanoma = test system: MDA-MB-435 melanoma
SW-620 colon = test system: SW-620 colon
MCF7 breast = test system: MCF7 breast
HCT-116 colon = test system: HCT-116 colon
HCC-2998 colon = test system: HCC-2998 colon
KM12 colon = test system: KM12 colon

Measured: growth

O=C(CSc1nc2sc3c(c2c(=O)n1-c1ccc(Cl)cc1)CCCC3)Nc1nc(-c2cccc(Br)c2)cs1
inactive: SR leukemia 80.6% | RPMI-8226 leukemia 96.4% | OVCAR-8 ovarian 68.1% | OVCAR-5 ovarian 75.7% | OVCAR-4 ovarian 72.9% | SK-OV-3 ovarian 94.2% | IGROV1 ovarian 72.6% | OVCAR-3 ovarian 89% | HS 578T breast 72.6% | NCI/ADR-RES ovarian 80.5% | T-47D breast 76.9% | BT-549 breast 92.1% | MDA-MB-435 melanoma 97.5% | SW-620 colon 78.9% | MCF7 breast 87.4% | HCT-116 colon 81.6% | HCC-2998 colon 107% | KM12 colon 83.8%

O=C(/C=C(O)/C=C/c1ccc(SC(F)(F)F)cc1)/C=C/c1ccc(SC(F)(F)F)cc1
inactive: SR leukemia 40.8% | RPMI-8226 leukemia 38.9% | OVCAR-8 ovarian 96% | OVCAR-5 ovarian 118% | OVCAR-4 ovarian 97.3% | SK-OV-3 ovarian 119% | IGROV1 ovarian 80.6% | OVCAR-3 ovarian 88% | HS 578T breast 98.2% | NCI/ADR-RES ovarian 104% | T-47D breast 78% | BT-549 breast 82.5% | MDA-MB-435 melanoma 79.2% | SW-620 colon 89.1% | MCF7 breast 52.1% | HCT-116 colon 17.7% | HCC-2998 colon 101% | KM12 colon 81.9%

CCOC(=O)c1cc(C(=O)c2ccc(Br)cc2)n2ccc(/C=C/c3cc[n+](CC(=O)c4ccc(OC)cc4)cc3)cc12
active: SR leukemia -2.64% | MCF7 breast -9.87%
inactive: RPMI-8226 leukemia 45.7% | OVCAR-8 ovarian 59.9% | OVCAR-5 ovarian 102% | OVCAR-4 ovarian 86.7% | SK-OV-3 ovarian 114% | IGROV1 ovarian 86% | OVCAR-3 ovarian 102% | HS 578T breast 129% | NCI/ADR-RES ovarian 87.5% | T-47D breast 90.1% | BT-549 breast 109% | MDA-MB-435 melanoma 101% | SW-620 colon 48.6% | HCT-116 colon 37.7% | HCC-2998 colon 95.1% | KM12 colon 99.2%

C=CCN1C(=O)/C(=C/C(=O)OC)S/C1=N\NC(=O)c1cc2ccc1/C=C\c1ccc(cc1)/C=C\2
inactive: OVCAR-8 ovarian 88.2% | OVCAR-5 ovarian 96.1% | OVCAR-4 ovarian 97.1% | SK-OV-3 ovarian 140% | IGROV1 ovarian 89.2% | OVCAR-3 ovarian 86.4% | HS 578T breast 93.6% | NCI/ADR-RES ovarian 89.5% | T-47D breast 62.8% | BT-549 breast 61.7% | MDA-MB-435 melanoma 100% | SW-620 colon 44.5% | MCF7 breast 51.5% | HCT-116 colon 54% | HCC-2998 colon 108% | KM12 colon 81.6%
active: SR leukemia 1.79% | RPMI-8226 leukemia -9.36%

O=C(NNc1nc2c(F)cccc2n2cccc12)c1cnccn1
inactive: RPMI-8226 leukemia 10.6% | OVCAR-8 ovarian 21.1% | OVCAR-5 ovarian 39% | OVCAR-4 ovarian 28.1% | SK-OV-3 ovarian 28.4% | IGROV1 ovarian 21.1% | OVCAR-3 ovarian 23.2% | HS 578T breast 77.3% | T-47D breast 22.8% | BT-549 breast 38% | MDA-MB-435 melanoma 32% | SW-620 colon 29% | MCF7 breast 10.5% | HCT-116 colon 12.4% | HCC-2998 colon 52.9% | KM12 colon 23.2%
active: SR leukemia 7.37% | NCI/ADR-RES ovarian 3.12%

COc1ccc(/C=N/NC(=O)c2cnn3c2NC(c2ccccc2)C3)cc1OC (stereo unspecified)
active: MDA-MB-435 melanoma 0.386%
inactive: SR leukemia 32.3% | RPMI-8226 leukemia 83.2% | OVCAR-8 ovarian 75.3% | OVCAR-5 ovarian 92.1% | OVCAR-4 ovarian 107% | SK-OV-3 ovarian 78.9% | IGROV1 ovarian 59.6% | OVCAR-3 ovarian 18% | HS 578T breast 68% | NCI/ADR-RES ovarian 85.5% | T-47D breast 56% | BT-549 breast 42.3% | SW-620 colon 44.4% | MCF7 breast 29.6% | HCT-116 colon 22% | HCC-2998 colon 67% | KM12 colon 44.6%

CN(C)CCn1c2ccc(Br)cc2c2nc3ccccc3nc21
active: RPMI-8226 leukemia 9.2%
inactive: SR leukemia 11.2% | OVCAR-8 ovarian 32.9% | OVCAR-5 ovarian 46.4% | OVCAR-4 ovarian 44% | SK-OV-3 ovarian 50.8% | IGROV1 ovarian 18% | OVCAR-3 ovarian 39.9% | HS 578T breast 77.8% | NCI/ADR-RES ovarian 31.8% | T-47D breast 38.4% | BT-549 breast 84.4% | MDA-MB-435 melanoma 41.8% | SW-620 colon 17.5% | MCF7 breast 19.7% | HCT-116 colon 18.2% | HCC-2998 colon 47.3% | KM12 colon 35%

COc1ccc(/C=C/c2nc(Nc3ccc(S(=O)(=O)Nc4nc(C)cc(C)n4)cc3)c3ccccc3n2)cc1
inactive: SR leukemia 49.5% | RPMI-8226 leukemia 62.3% | OVCAR-8 ovarian 66.1% | OVCAR-5 ovarian 74.9% | OVCAR-4 ovarian 77.2% | SK-OV-3 ovarian 90.9% | IGROV1 ovarian 90.8% | OVCAR-3 ovarian 79.6% | HS 578T breast 83.1% | NCI/ADR-RES ovarian 73.1% | T-47D breast 49.1% | BT-549 breast 87.9% | MDA-MB-435 melanoma 60.6% | SW-620 colon 61.1% | MCF7 breast 42.2% | HCT-116 colon 66.4% | HCC-2998 colon 74.9% | KM12 colon 47.5%

CC(Sc1nc2ccccc2c(=O)n1CCc1ccc(S(N)(=O)=O)cc1)C(=O)Nc1ccc(Cl)cc1 (stereo unspecified)
inactive: SR leukemia 77.4% | RPMI-8226 leukemia 65.9% | OVCAR-8 ovarian 72.8% | OVCAR-5 ovarian 85.7% | OVCAR-4 ovarian 93.2% | SK-OV-3 ovarian 125% | IGROV1 ovarian 86.3% | OVCAR-3 ovarian 99.1% | HS 578T breast 86.5% | NCI/ADR-RES ovarian 77.3% | T-47D breast 67.6% | BT-549 breast 102% | MDA-MB-435 melanoma 98.7% | SW-620 colon 98.1% | MCF7 breast 84.6% | HCT-116 colon 79.9% | HCC-2998 colon 103% | KM12 colon 97.5%

S=c1cc(S)c2cc(Br)ccc2[nH]1
inactive: SR leukemia 94.1% | RPMI-8226 leukemia 96.7% | OVCAR-8 ovarian 91.5% | OVCAR-5 ovarian 114% | OVCAR-4 ovarian 92.6% | SK-OV-3 ovarian 98.6% | IGROV1 ovarian 89.5% | OVCAR-3 ovarian 100% | HS 578T breast 109% | NCI/ADR-RES ovarian 101% | T-47D breast 84.5% | BT-549 breast 90.7% | MDA-MB-435 melanoma 95.5% | SW-620 colon 99.2% | MCF7 breast 88.7% | HCT-116 colon 78.2% | HCC-2998 colon 102% | KM12 colon 101%

COc1cc2c(c(O)c1Br)C(=O)c1c(O)cc(C[C@H](C)O)cc1[C@H]2[C@H]1c2cc(C[C@H](C)O)cc(O)c2C(=O)c2c1cc(OC)c(Br)c2O
inactive: OVCAR-8 ovarian 10.4% | OVCAR-4 ovarian 11.5% | NCI/ADR-RES ovarian 56.3% | BT-549 breast 17.3% | SW-620 colon 18.2% | HCT-116 colon 10.1% | HCC-2998 colon 26%
active: SR leukemia -5.41% | RPMI-8226 leukemia 9.04% | OVCAR-5 ovarian 0.764% | SK-OV-3 ovarian 8.82% | IGROV1 ovarian 2.65% | OVCAR-3 ovarian -27.4% | HS 578T breast 9.13% | T-47D breast 8.03% | MDA-MB-435 melanoma 9.24% | MCF7 breast 8.05% | KM12 colon 9.13%

COc1ccc(/C=C/c2nc(Nc3ccc(S(=O)(=O)Nc4cc(C)on4)cc3)c3ccccc3n2)cc1
inactive: SR leukemia 45.4% | RPMI-8226 leukemia 67.9% | OVCAR-8 ovarian 61.3% | OVCAR-5 ovarian 71.1% | OVCAR-4 ovarian 73.4% | SK-OV-3 ovarian 77.4% | IGROV1 ovarian 78% | OVCAR-3 ovarian 83.7% | HS 578T breast 80.3% | NCI/ADR-RES ovarian 75.7% | T-47D breast 37.4% | BT-549 breast 85.8% | MDA-MB-435 melanoma 39.3% | SW-620 colon 70% | MCF7 breast 32.1% | HCT-116 colon 68.1% | HCC-2998 colon 69.6% | KM12 colon 49%

COc1cc2c3c(c4c5ccccc5[nH]c4c2c(OC)c1OC)C(=O)N(CCN1CCOCC1)C3=O
inactive: SR leukemia 21.5% | RPMI-8226 leukemia 39.5% | OVCAR-8 ovarian 31% | OVCAR-5 ovarian 99.7% | OVCAR-4 ovarian 70% | SK-OV-3 ovarian 83.2% | IGROV1 ovarian 53.9% | OVCAR-3 ovarian 76.4% | HS 578T breast 66.6% | NCI/ADR-RES ovarian 45.8% | T-47D breast 66% | BT-549 breast 73.5% | MDA-MB-435 melanoma 73.9% | SW-620 colon 32.4% | MCF7 breast 32% | HCT-116 colon 19.7% | HCC-2998 colon 69.5% | KM12 colon 61%

NS(=O)(=O)c1ccc(CCN2C(=O)C=CC2=O)cc1
inactive: SR leukemia 91.6% | RPMI-8226 leukemia 102% | OVCAR-8 ovarian 104% | OVCAR-5 ovarian 106% | OVCAR-4 ovarian 97.7% | SK-OV-3 ovarian 110% | IGROV1 ovarian 104% | OVCAR-3 ovarian 106% | HS 578T breast 108% | NCI/ADR-RES ovarian 99.6% | T-47D breast 99.5% | BT-549 breast 111% | MDA-MB-435 melanoma 108% | SW-620 colon 106% | MCF7 breast 94.4% | HCT-116 colon 99.7% | HCC-2998 colon 95.2% | KM12 colon 104%

Cc1ccc(S(=O)(=O)Nn2c3c(cc(-c4nc5ccccc5s4)c2=O)CCCCCC3)cc1
inactive: SR leukemia 97.8% | RPMI-8226 leukemia 97.8% | OVCAR-8 ovarian 92.3% | OVCAR-5 ovarian 105% | OVCAR-4 ovarian 98.5% | SK-OV-3 ovarian 104% | IGROV1 ovarian 95.3% | OVCAR-3 ovarian 102% | HS 578T breast 91.7% | NCI/ADR-RES ovarian 95.8% | T-47D breast 96.4% | BT-549 breast 109% | MDA-MB-435 melanoma 103% | SW-620 colon 99.6% | MCF7 breast 91.3% | HCT-116 colon 98% | HCC-2998 colon 115% | KM12 colon 101%

CC1(C)CC[C@]23CC[C@]4(C)[C@H](CC[C@@H]5[C@@]6(C)CCCNC(C)(C)[C@@H]6CC[C@]54C)[C@H]2[C@H]1OC3
active: SR leukemia -30.2% | RPMI-8226 leukemia -29.7% | OVCAR-8 ovarian -45.6% | OVCAR-5 ovarian 8.55% | OVCAR-4 ovarian -51.2% | IGROV1 ovarian -58.7% | OVCAR-3 ovarian -31.2% | HS 578T breast -9.12% | NCI/ADR-RES ovarian -19.6% | T-47D breast 2.46% | MDA-MB-435 melanoma -80% | SW-620 colon -71.9% | MCF7 breast -25% | HCT-116 colon -99.4% | HCC-2998 colon -55.5% | KM12 colon -69%
inactive: SK-OV-3 ovarian 75.8% | BT-549 breast 76.4%

COCc1cnccc1NC1CCCCCC1
inactive: SR leukemia 101% | RPMI-8226 leukemia 104% | OVCAR-8 ovarian 96.3% | OVCAR-5 ovarian 108% | OVCAR-4 ovarian 98.6% | SK-OV-3 ovarian 111% | IGROV1 ovarian 110% | OVCAR-3 ovarian 102% | HS 578T breast 96% | NCI/ADR-RES ovarian 100% | T-47D breast 98.7% | BT-549 breast 119% | MDA-MB-435 melanoma 104% | SW-620 colon 99.3% | MCF7 breast 97.2% | HCT-116 colon 100% | HCC-2998 colon 103% | KM12 colon 100%
